# Source: PubChem BioAssay AID2546 (National Center for Advancing Translational Sciences (NCATS), 2010)
# In all, about 310,000 compounds went through this assay and about 11,000 (3.5%) were called active. Roughly 8% stayed inconclusive and do not appear here. Shown is part of a subset that was picked to be rich in actives. A number with no mark means an inactive call. Calls follow the shape of the dose curve; as a rule, active = well fitted inhibition curve with a large enough effect; inconclusive = small, poorly fitted or top-dose-only effect, or effect the other way; inactive = flat fitted curve, though single readings scatter.
# Experiment: VP16 counterscreen qHTS for inhibitors of ROR gamma transcriptional activity;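 also: Gal4-VP16 expression switched on by copper sulfate through the metallothionein promoter; nearly all actives have a fitted effect of over 50% in size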
# Conditions: Drosophila S2 Gal4-VP16 UAS-luciferase, luminescence, 20 h; series mostly up to 53.6 µM; activity, negative = inhibition: at the top concentration
# % is scaled to controls: 0 for no effect and ±100 for the full control effect; potency is read from the fitted curve at half-maximal effect.
Structure (SMILES),"activity, negative = inhibition",Potency
Cc1cnc(NC(=O)CSc2c(Cl)cccc2Cl)s1,-6.38%,
CN(c1ccc2nc3ccccc3c(=O)n2n1)C1CCCCC1,,1.12 µM (active)
Cc1cccc(NC(=S)NC(=O)c2ccc(Br)o2)c1,-67.7%,
O=C(Nc1ccccc1C(=O)NCCCn1ccnc1)c1ccc(Cl)cc1Cl,-8.8%,
N#CCC(=O)NC1CCC(CC2CCC(NC(=O)CC#N)CC2)CC1 (configuration not stated),-5.43%,
C/C(CC(=O)Nc1ccc(N(C)C)cc1)=N\NC(=O)c1ccccc1F,16.6%,
Cn1cncc1COC(=O)c1ccc(Cl)cc1,-0.0903%,
Cn1c(Nc2cccc(Cl)c2)nc2ccccc21,-12.6%,
Cc1cccn2c(=O)c(/C=C(\C#N)C(N)=O)c(N3CCCCCC3)nc12,10.7%,
CCc1ccc(C(=O)NC(=S)Nc2ccccc2N2CCOCC2)cc1,,3.16 µM (active)
O=C(NC1CCCCCCC1)c1cccs1,-16.3%,
CC(=O)c1ccc(S(=O)(=O)N(C)CCCC(=O)N(C)Cc2ccccc2F)cc1,12.7%,
CC1CCCCC1NC(=O)c1cn(C)c2ccc(S(=O)(=O)N3CCOCC3)cc2c1=O (configuration not stated),20.7%,
CN(C)S(=O)(=O)c1cccc(NC(=S)NCc2ccc3c(c2)OCO3)c1,0.712%,
NC(=O)N1CCc2ccccc21,-1.97%,
CCOc1ccc(S(=O)(=O)N2CCC(C(=O)NCc3ccccn3)CC2)cc1Cl,2.16%,
O=C(Nc1nc2ccc([N+](=O)[O-])cc2s1)c1ccc(S(=O)(=O)N2CCCc3ccccc32)cc1,,3.98 µM (active)
COc1ccccc1CCNC(=O)c1c(C)nn(CC(C)C)c1Cl,22.8%,
CCOC(CNC(=O)C1CCN(S(=O)(=O)c2ccc3nc4c(c(C(=O)O)c3c2)CC(C)CC4)CC1)OCC (configuration not stated),-5.96%,
CCN(CC)c1ccc(C(=O)Nn2c(C)nc3ccccc3c2=O)cc1,-12.5%,
COc1ccc2c(CC(=O)N3CCc4cc(OC)c(OC)cc4C3)coc2c1,11%,
COc1ccc(CCNC(=O)Cc2ccc(C)cc2)cc1OC,-26%,
O=C(NCCCN1CCCC1=O)C(=O)NCC1OCCN1S(=O)(=O)c1ccc(Br)cc1 (configuration not stated),20.7%,
COc1ccccc1C(=O)OCC(=O)NCCNC(=O)COC(=O)c1ccccc1OC,10.1%,

Structure (SMILES),"activity, negative = inhibition",Potency
CC1CC(C)CN(S(=O)(=O)c2cccc3nonc23)C1 (configuration not stated),-2.88%,
C/C(=N\NC(=O)c1ccc(C)cc1)C1C(=O)c2ccccc2C1=O,,0.562 µM (active)
COc1cc(/C=N/NC(=O)c2ccccc2)ccc1OS(=O)(=O)c1ccccc1,-8.47%,
Cc1occc(=O)c1OCc1c(Cl)cccc1Cl,-24.2%,
COc1ccc(C(=O)NC2CC(C)(C)Cc3c2cnn3-c2ccccc2C)o1 (configuration not stated),1.14%,
O=C(CC(=O)Nc1ccc(Cl)c(Cl)c1)N/N=C/c1ccc(O)cc1,-6.4%,
CCOC(=O)c1ccc(N2C(=O)CC(N(C)Cc3ccccc3)C2=O)cc1 (configuration not stated),-0.343%,
Cc1c(Cl)cccc1NC(=O)NCc1ccc(C)n1C,6.08%,
Clc1ccc(-c2cc(-c3ccccn3)on2)c(Cl)c1,,7.08 µM (active)
Cc1nn(Cc2ccc(C(=O)N3N=C(C(F)F)CC3(O)C(F)F)cc2)c(C)c1[N+](=O)[O-] (configuration not stated),,10 µM (active)
O=C(c1cc(-c2ccc(Cl)cc2)on1)N1CCN(c2ccccc2)CC1,-9.14%,
COc1ccc(C(=O)NC(=S)NC2CCCCC2)cc1,,6.31 µM (active)
CC(C)c1ccc(NC(=O)NC2CCCCC2)cc1,12.2%,
COc1ccc(CN2C(=O)C(C)S/C2=N/N=C/c2ccco2)cc1 (configuration not stated),13.3%,
COc1cccc(N2C(=O)CN(Cc3ccccc3)C2=S)c1,-3.18%,
CCOC(=O)[C@@H]1[C@H]2COc3cc(OC)ccc3[C@@H]2N2C(=O)N(c3cccc(C)c3)C(=O)[C@@]12C,-2.17%,
COc1ccc(CNC(=O)CCCn2nc(C)c([N+](=O)[O-])c2C)cc1,-10.7%,
Cc1ccc(SCC(=O)Nc2ncc(C)s2)cc1,-15%,
Cc1ccc(NC(=O)C2CCCN2S(=O)(=O)c2cccc3cccnc23)c(C)c1 (configuration not stated),16.3%,
Cc1c(C(=O)NCC(c2ccco2)N2CCCC2)oc2ccc(Cl)cc12 (configuration not stated),-2.12%,
Cc1cccc(C(=O)NC(=S)N(C)C2CCCCC2)c1,,2.24 µM (active)
C=C(C)COc1ccc(-c2nc(N)ncc2-c2ccccc2OC)c(O)c1,-0.328%,
O=C(CCCn1c(SCC(=O)c2ccccc2)nc2ccccc2c1=O)NCC1CCCO1 (configuration not stated),-6.43%,
COc1ccc(N2C(=O)CNC2=S)cc1,-1.96%,

Structure (SMILES),"activity, negative = inhibition",Potency
COC(=O)COc1ccc(S(=O)(=O)Nc2ccc(NC(C)=O)cc2)cc1,-5.35%,
CCc1ccc(NC(=O)CCNS(=O)(=O)c2cccs2)cc1,5.31%,
COc1ccc(C(=O)NNC(=S)NC(=O)c2ccccc2)cc1,,8.91 µM (active)
CC1=C(C(N)=O)C(c2ccc(F)cc2)n2nc(CCCO)nc2N1 (configuration not stated),7.17%,
OC(c1nc2ccccc2[nH]1)C(O)C(O)C(O)c1nc2ccccc2[nH]1 (configuration not stated),-6.56%,
COc1ccc(Cc2nnc(NC(=O)c3ccc(OC)cc3OC)s2)cc1,25.6%,
COc1ccc(CN2CN(C(C)C)CSC2=S)cc1,5.57%,
COc1ccc(NC(=O)CSc2nc(SC)ns2)c(OC)c1,-10.1%,
CC(=O)c1ccc(N2CCN(C(=O)CCc3ccccc3)CC2)cc1,10.4%,
O=C(NNc1cc(Cl)ccc1Cl)c1cccnc1Cl,8.05%,
O=C1N=C(N2CCCC2)S/C1=C\c1cccc(Br)c1,13.8%,
COc1ccc(-c2nc(N)ncc2-c2ccc(Cl)cc2)c(O)c1,3.63%,
CCOC(=O)CSc1nnc(NC(=O)C2CC(=O)N(c3ccc(F)cc3)C2)s1 (configuration not stated),9.21%,
CCN(CC(=O)NC(=O)NCc1ccccc1)Cc1nc2ccccc2c(=O)[nH]1,,2.24 µM (active)
O=C(Nc1ccc(NC(=O)c2ccccc2F)cc1)c1ccccc1F,-2.15%,
CC(C)Oc1ccc(CCc2n[nH]c(=S)n2Cc2ccccc2)cc1,,15.8 µM (active)
C=C(C)COc1ccc(-c2n[nH]c(C)c2-c2ccccc2OC)c(O)c1,,14.1 µM (active)
CCCCn1c(=S)[nH]c2ccccc2c1=O,,5.01 µM (active)
CCOc1ccc(N2C(=O)CC(N(O)c3ccccc3)C2=O)cc1 (configuration not stated),2.07%,
CNC(=O)C(=O)N/N=C/c1ccccn1,-5.47%,
Cc1ccc(NC(=O)CCC(=O)c2ccc(Br)cc2)cc1,-7.45%,
Cc1cc2oc(=O)cc(CN(C)Cc3ccc(OC(F)F)cc3)c2cc1Cl,-9.54%,
C/C(=N\NC(=O)Cc1ccc(Cl)cc1)c1ccccn1,,2.51 µM (active)
O=C(CCl)NNc1nc(-c2ccccc2)c2cc(Cl)ccc2n1,,17.8 µM (active)
